RmlCD inh 1536: M. tuberculosis RmlC/RmlD inhibition | P9WH09+P9WH11 | RmlC+RmlD coupled enzyme assay, percent inhibition; primary screen in compound mixtures | inhibition, % at 3.6 µM | 160,000 compounds, 0.03% hits | AID 1533; in the data active means inhibition mostly above about 34%, no sharp cut-off
RecA splice inh: Mtb RecA intein splicing inhibition. inhibition, % (test concentration not listed). 290,000 compounds, 0.75% hits. cell-free RecA intein splicing, fluorescence; in the data active means inhibition above about 30%;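 further: 0% = vehicle wells and 100% = reference inhibitor control wells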
Target sequence (P9WHJ3 whole entry, looked up, canonical isoform): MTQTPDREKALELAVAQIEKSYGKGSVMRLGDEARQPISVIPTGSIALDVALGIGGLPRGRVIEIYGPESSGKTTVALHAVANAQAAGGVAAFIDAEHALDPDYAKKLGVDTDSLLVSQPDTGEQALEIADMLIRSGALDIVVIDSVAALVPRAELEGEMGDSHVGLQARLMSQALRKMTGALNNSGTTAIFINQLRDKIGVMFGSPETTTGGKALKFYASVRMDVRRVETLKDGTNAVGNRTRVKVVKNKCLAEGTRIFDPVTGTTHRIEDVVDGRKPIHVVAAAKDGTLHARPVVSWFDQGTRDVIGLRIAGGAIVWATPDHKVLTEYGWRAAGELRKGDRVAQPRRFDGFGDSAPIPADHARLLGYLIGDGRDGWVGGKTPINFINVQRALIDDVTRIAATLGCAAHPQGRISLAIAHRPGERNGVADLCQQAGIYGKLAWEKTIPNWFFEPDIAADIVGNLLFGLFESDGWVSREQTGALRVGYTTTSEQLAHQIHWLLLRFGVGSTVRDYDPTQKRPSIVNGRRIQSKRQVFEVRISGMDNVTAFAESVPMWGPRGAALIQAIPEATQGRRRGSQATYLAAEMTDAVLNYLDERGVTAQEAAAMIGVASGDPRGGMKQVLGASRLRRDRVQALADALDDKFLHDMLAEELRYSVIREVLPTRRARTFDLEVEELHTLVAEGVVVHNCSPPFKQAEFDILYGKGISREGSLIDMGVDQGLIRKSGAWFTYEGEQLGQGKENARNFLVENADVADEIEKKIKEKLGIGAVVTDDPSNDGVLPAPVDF
GFP chromophore: counter-screen GFP chromophore formation inhibition. shares compounds with RecA splice inh. cell-free GFP chromophore formation, fluorescence. EC50, µM. 2,100 compounds, 83% hits. AID 434968; call rule not given here
* hit, by the source's call. Compounds with a hit are over-represented: about 0.77% of the library has one in this group of screens.

C#CCOc1ccc(C2C3=C(CC(C)(C)CC3=O)N(CC(=O)O)C3=C2C(=O)CC(C)(C)C3)cc1OC was read as RecA splice inh -21.5.
Cc1ccc(NC(=O)c2cc(-c3ccccc3)nn2-c2ccccc2)cc1 was read as RmlCD inh 1536 1.4 and RecA splice inh 0.7.
CC(C)(C)c1ccc(-n2nc(C#N)c(Cl)cc2=O)cc1 was read as RmlCD inh 1536 -4.0, RecA splice inh 92.7* and GFP chromophore 2.56*.
For Cc1c(OCC(=O)Nc2cccnc2)ccc2c3c(c(=O)oc12)CCC3 the results were RecA splice inh 93.7* and GFP chromophore 10.3*.
For C/C(CC(=O)Nc1ccc(F)cc1F)=N\NC(=O)C(=O)N1CCCCC1 the results were RecA splice inh 78.3* and GFP chromophore 10.6*.
Screening O=C(OCn1ncc(Cl)c(Cl)c1=O)c1ccc(C(F)(F)F)cc1 returned RmlCD inh 1536 -5.2, RecA splice inh 80.1* and GFP chromophore 1.39*.
CCCOc1ccc(C(=O)NCCN2CCOCC2)cc1 was read as RecA splice inh -0.6.
`O=C(O)CC1S/C(=N/N=C/c2ccc(-c3ccc(Cl)c([N+](=O)[O-])c3)o2)NC1=O` (stereo not given) gave RmlCD inh 1536 14.8 and RecA splice inh 5.3.
`CCc1cc(C(=O)c2ccc(C)cc2)c(NC(=O)CCl)s1` gave RmlCD inh 1536 -8.9, RecA splice inh 73.6* and GFP chromophore 14.3*.
`CCCN1C(=O)c2cc(C(=O)Nc3cccc(C(C)=O)c3)ccc2C1Nc1cccc(C(C)=O)c1` (stereo not given) gave RmlCD inh 1536 22.4 and RecA splice inh 1.1.
For O=c1[nH]c(O)c(N=Nc2cc([N+](=O)[O-])ccc2O)c(=O)[nH]1 the results were RmlCD inh 1536 1.3, RecA splice inh 73.1* and GFP chromophore 12*.
`Cc1ccc(S(=O)(=O)N2CC=C(C(=O)NCCC(C)C)CC2)cc1` gave RmlCD inh 1536 -9.7 and RecA splice inh 1.8.
`Cc1nc2ccccc2c2c1C(=O)N(CCC1=CCCCC1)C2=O` gave RmlCD inh 1536 -9.4 and RecA splice inh 11.6.
For CC(=O)O/C(=C\c1cn(C(C)=O)c2ccccc12)C(=O)O the results were RmlCD inh 1536 12.3 and RecA splice inh -3.8.
CCOC(=O)C1CCN(c2nnc(N3CCCC3=O)s2)CC1 was read as RmlCD inh 1536 -6.1 and RecA splice inh -3.7.
For O=C1CSC(=S)N1N1C(=O)c2cccc([N+](=O)[O-])c2C1=O the results were RmlCD inh 1536 0.5 and RecA splice inh -5.3.
Screening CC(C)CNC(=O)C(=O)NCc1ccccn1 returned RmlCD inh 1536 19.7 and RecA splice inh 0.7.
Screening CC(Sc1ccc(S(=O)(=O)N2CCOCC2)cc1[N+](=O)[O-])C(=O)O (stereo not given) returned RmlCD inh 1536 7.5 and RecA splice inh -0.2.
Screening Cc1ccc(C)c(S(=O)(=O)c2c[nH]c(=S)[nH]c2=O)c1 returned RecA splice inh -5.8.
`O=[N+]([O-])c1cc(O)c2ncccc2c1` gave RmlCD inh 1536 6.1, RecA splice inh 36.8* and GFP chromophore 11.8*.
N#CC1=C(N)Oc2n[nH]c(-c3cccs3)c2C1c1ccco1 (stereo not given) was read as RmlCD inh 1536 10.1, RecA splice inh 82.7* and GFP chromophore 18.4*.
O=C1N[C@H](Cc2ccccc2)CO1 was read as RecA splice inh -1.7.
`O=C(C1CCCCN1S(=O)(=O)c1ccccc1[N+](=O)[O-])N1CCOCC1` (stereo not given) gave RmlCD inh 1536 22.4 and RecA splice inh -1.7.
`CCC(C)[C@H](NC(=O)NC1CCN(Cc2ccccc2)CC1)C(=O)OC` (stereo not given in full) gave RmlCD inh 1536 24.2, RecA splice inh 38.1* and GFP chromophore >38.
`S=C(NCc1ccncc1)NC1CCCC1` gave RmlCD inh 1536 -3.0 and RecA splice inh 0.8.
Screening COc1cc(C(=O)CSc2nnc(-c3ccc(O)cc3)n2CC2CCCO2)ccc1NC(C)=O (stereo not given) returned RecA splice inh 36.2* and GFP chromophore >38.
Screening CCOC(=O)CSc1nc2sc3c(c2c(=O)n1-c1ccc(OCC)cc1)CCN(C)C3 returned RecA splice inh 14.6.
Screening CCCc1c(C(=O)NNc2cccc(Cl)c2)cnn1-c1ccccc1 returned RmlCD inh 1536 -1.7, RecA splice inh 32.2* and GFP chromophore >38.
For CC1(C)CC(=O)C2=C(C1)OC(N)=C(C#N)C2c1cccc(OC(=O)c2ccco2)c1 (stereo not given) the results were RmlCD inh 1536 59.6 and RecA splice inh -2.3.
For Cc1ccc2nc(Cc3ccc(N)cc3)[nH]c2c1 the results were RmlCD inh 1536 -0.6 and RecA splice inh -1.2.
`O=C(NCCS(=O)(=O)NCc1ccc(F)cc1)c1ccc2c(c1)OCO2` gave RecA splice inh -2.9.
O=C(O)c1ccc(NC2=C(Cl)C(=O)c3ccccc3C2=O)cc1 was read as RmlCD inh 1536 9.6, RecA splice inh 97.7* and GFP chromophore 2.15*.
N=c1n(Cc2ccccc2)c2ccccc2n1CC(O)COc1ccc(Cl)cc1Cl (stereo not given) was read as RmlCD inh 1536 7.2, RecA splice inh 31.9* and GFP chromophore >38.
COc1ccc(/C=C2/C(=O)N(c3ccccc3)N=C2C)cc1Br was read as RecA splice inh 45.1* and GFP chromophore 8.04*.
Screening CC(C)c1nnc(NC(=O)CCS(=O)(=O)Cc2ccccc2)s1 returned RecA splice inh -0.9.
Screening O=C(OCc1csc(-c2ccccc2)n1)c1ccccc1O returned RmlCD inh 1536 3.0 and RecA splice inh 9.0.
Screening CN(C)c1ccc(C(=O)NN2C(=O)c3ccccc3C2=O)cc1 returned RmlCD inh 1536 -8.2 and RecA splice inh -0.2.
For Cc1cccc(Cn2nnc3c2C(=O)c2ccccc2C3=O)c1 the results were RmlCD inh 1536 -6.5, RecA splice inh 37.4* and GFP chromophore 9.93*.
`CC1=NN(c2ccc(C)cc2C)C(=O)C1C(c1cccc(O)c1)C1C(=O)N(c2ccc(C)cc2C)N=C1C` (stereo not given) gave RmlCD inh 1536 -7.1, RecA splice inh 97.0* and GFP chromophore 1.4*.
Screening CCOC(=O)C1CCCN(c2cc(NCCCO)c([N+](=O)[O-])c3nonc23)C1 (stereo not given) returned RmlCD inh 1536 -10.2 and RecA splice inh -6.3.
For O=C(Cc1ccccc1F)Nc1ccccc1N1CCCC1 the results were RecA splice inh -1.1.
`Nn1c(Cc2ccccc2)n[nH]c1=S` gave RmlCD inh 1536 4.9 and RecA splice inh -0.3.
For Cc1ccccc1Nc1nc(NCc2ccco2)c2ccccc2n1 the results were RmlCD inh 1536 -1.6 and RecA splice inh 27.8.
Screening CCN1CCN(CCCNC(=O)c2cc3cc4ccc(OC)cc4nc3o2)CC1 returned RmlCD inh 1536 -2.5 and RecA splice inh -2.9.
Screening O=c1c(N=Nc2ccc(O)cc2)c(-c2ccccc2)[nH]n1-c1ccc([N+](=O)[O-])cc1 returned RmlCD inh 1536 8.9 and RecA splice inh 1.6.
`COC1(OC)C(/C=C/c2ccc(C)cc2)C(C#N)(C#N)C1(OC)OC` (stereo not given) gave RecA splice inh 58.7* and GFP chromophore >38.
Cc1ccc(C(=O)OCn2ncc(Cl)c(Cl)c2=O)cc1 was read as RmlCD inh 1536 15.4, RecA splice inh 74.9* and GFP chromophore 6.36*.
Screening Cc1ccc(NC2=C(Cl)C(=O)OC2OC(=O)c2ccc(C)cc2)cc1 (stereo not given) returned RmlCD inh 1536 -3.1 and RecA splice inh 15.7.
Screening CN(C)c1cc(N/N=C\c2ccccc2)nc(N(C)C)n1 returned RmlCD inh 1536 5.5 and RecA splice inh 6.1.
For CC(C)CN(c1ccccc1)S(=O)(=O)c1nnc(NC(=O)c2ccco2)s1 the results were RecA splice inh 2.5.
COc1ccc(NC(=O)CSc2nnc(C)c(=O)n2N)cc1 was read as RecA splice inh -2.0.
For COc1cc(C2C(C#N)=C(N)Oc3cc(C)oc(=O)c32)ccc1OC(=O)N1CCOCC1 (stereo not given) the results were RmlCD inh 1536 -9.1 and RecA splice inh -1.0.
`COc1cccc(N(C(=O)Cn2nnc(-c3ccc(C)o3)n2)C(C(=O)NC2CCCC2)c2ccncc2)c1` (stereo not given) gave RecA splice inh -0.9.

Screens from PubChem BioAssay.
